According to PubChem BioAssay:
The source made the active and inactive calls.

Key:
[1] = system: PRMT1 (protein arginine N-methyltransferase 1); assay: PRMT1 binders on small-molecule microarrays, primary screen, biochemical, small-molecule microarray, 635 nm fluorescence (AID 1088); settings: small-molecule microarray binding, higher = more signal;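 further: binding of Prmt1 protein to compounds spotted on small-molecule microarray slides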
[2] = yeast growth modulation, basal conditions, primary screen, YJM789 clinical isolate, OD600, 24 h (AID 1089);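 further: growth of clinical yeast isolate S. cerevisiae YJM 789 seeded 1000 cells per well; test concentration not given here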; settings: S. cerevisiae YJM789 growth, higher = more signal, called active from +8 up or from −8 down
[3] = fission yeast growth modulation, primary screen, strain 972, OD600, 24 h, no modulator (AID 1090);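 further: basal condition with compound alone and no growth modifier present; test concentration not given here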; settings: S. pombe 972 growth, higher = more signal, called active from +8 up or from −8 down
[4] = S. cerevisiae growth modulation with rapamycin, primary screen, strain BY4716, OD600, 96 h (AID 1091); settings: higher = more signal, called active from +8 up or from −8 down; further: test concentration not given here
[5] = target: Torsin-1A-interacting protein 2 (Homo sapiens) (UniProt Q8NFQ8); assay: LULL1 binders on small-molecule microarray, primary screen, cell lysate, human LULL1 lysate, 635/667 nm fluorescence (AID 1092); settings: hLULL1 lysate binding, 635 nm fluorescence, higher = more signal;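 further: probe is lysate of COS7 cells overexpressing human LULL1; score merges per-feature 667 nm fluorescence with signal-to-noise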
Torsin-1A-interacting protein 2 (Homo sapiens), sequence (Q8NFQ8 whole entry, looked up): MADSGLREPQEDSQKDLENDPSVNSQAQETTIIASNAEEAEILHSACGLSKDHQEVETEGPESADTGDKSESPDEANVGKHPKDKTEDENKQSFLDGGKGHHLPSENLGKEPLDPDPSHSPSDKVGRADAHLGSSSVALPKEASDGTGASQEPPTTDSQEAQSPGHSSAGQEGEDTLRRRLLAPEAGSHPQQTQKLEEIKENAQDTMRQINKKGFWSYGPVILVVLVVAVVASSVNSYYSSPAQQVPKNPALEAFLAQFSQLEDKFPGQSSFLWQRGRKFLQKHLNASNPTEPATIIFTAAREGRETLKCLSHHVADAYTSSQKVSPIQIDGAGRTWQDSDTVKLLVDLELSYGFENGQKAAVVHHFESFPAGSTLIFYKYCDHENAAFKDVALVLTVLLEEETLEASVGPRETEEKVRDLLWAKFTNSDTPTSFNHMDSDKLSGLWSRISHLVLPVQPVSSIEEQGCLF

[6] = E. coli growth modulation, two-sided OD650, primary screen, E. coli filamentation project, strain DRC41, 24 h (AID 1093); settings: OD650, 24 h, higher = more signal, called active from +8 up or from −8 down;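 further: MC1000 strain lacking acrAB efflux and sulA so SOS filamentation is blocked; test concentration not given here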
[7] = small-molecule microarray binders of probe aLefty2, primary screen, biochemical, biotinylated probe, 635/667 nm fluorescence (AID 1094); settings: higher = more signal;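 further: score merges spot fluorescence near 667 nm with spot signal-to-noise ratio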
[8] = system: Noggin (protein binding on small-molecule microarray); assay: Noggin binders on small-molecule microarray, primary screen, biochemical, 635/667 nm fluorescence (AID 1095); settings: 635 nm fluorescence, higher = more signal;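 further: score merges 667 nm feature fluorescence with signal to noise over triplicate slides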
[9] = target: Neurogenic locus notch homolog protein 3 (Homo sapiens) (UniProt Q9UM47); assay: NOTCH3 binders on small-molecule microarray, primary screen, biochemical, 635/667 nm fluorescence (AID 1096); settings: NOTCH3 binding, 635 nm fluorescence, higher = more signal
Neurogenic locus notch homolog protein 3 (Homo sapiens), sequence (Q9UM47 whole entry, looked up): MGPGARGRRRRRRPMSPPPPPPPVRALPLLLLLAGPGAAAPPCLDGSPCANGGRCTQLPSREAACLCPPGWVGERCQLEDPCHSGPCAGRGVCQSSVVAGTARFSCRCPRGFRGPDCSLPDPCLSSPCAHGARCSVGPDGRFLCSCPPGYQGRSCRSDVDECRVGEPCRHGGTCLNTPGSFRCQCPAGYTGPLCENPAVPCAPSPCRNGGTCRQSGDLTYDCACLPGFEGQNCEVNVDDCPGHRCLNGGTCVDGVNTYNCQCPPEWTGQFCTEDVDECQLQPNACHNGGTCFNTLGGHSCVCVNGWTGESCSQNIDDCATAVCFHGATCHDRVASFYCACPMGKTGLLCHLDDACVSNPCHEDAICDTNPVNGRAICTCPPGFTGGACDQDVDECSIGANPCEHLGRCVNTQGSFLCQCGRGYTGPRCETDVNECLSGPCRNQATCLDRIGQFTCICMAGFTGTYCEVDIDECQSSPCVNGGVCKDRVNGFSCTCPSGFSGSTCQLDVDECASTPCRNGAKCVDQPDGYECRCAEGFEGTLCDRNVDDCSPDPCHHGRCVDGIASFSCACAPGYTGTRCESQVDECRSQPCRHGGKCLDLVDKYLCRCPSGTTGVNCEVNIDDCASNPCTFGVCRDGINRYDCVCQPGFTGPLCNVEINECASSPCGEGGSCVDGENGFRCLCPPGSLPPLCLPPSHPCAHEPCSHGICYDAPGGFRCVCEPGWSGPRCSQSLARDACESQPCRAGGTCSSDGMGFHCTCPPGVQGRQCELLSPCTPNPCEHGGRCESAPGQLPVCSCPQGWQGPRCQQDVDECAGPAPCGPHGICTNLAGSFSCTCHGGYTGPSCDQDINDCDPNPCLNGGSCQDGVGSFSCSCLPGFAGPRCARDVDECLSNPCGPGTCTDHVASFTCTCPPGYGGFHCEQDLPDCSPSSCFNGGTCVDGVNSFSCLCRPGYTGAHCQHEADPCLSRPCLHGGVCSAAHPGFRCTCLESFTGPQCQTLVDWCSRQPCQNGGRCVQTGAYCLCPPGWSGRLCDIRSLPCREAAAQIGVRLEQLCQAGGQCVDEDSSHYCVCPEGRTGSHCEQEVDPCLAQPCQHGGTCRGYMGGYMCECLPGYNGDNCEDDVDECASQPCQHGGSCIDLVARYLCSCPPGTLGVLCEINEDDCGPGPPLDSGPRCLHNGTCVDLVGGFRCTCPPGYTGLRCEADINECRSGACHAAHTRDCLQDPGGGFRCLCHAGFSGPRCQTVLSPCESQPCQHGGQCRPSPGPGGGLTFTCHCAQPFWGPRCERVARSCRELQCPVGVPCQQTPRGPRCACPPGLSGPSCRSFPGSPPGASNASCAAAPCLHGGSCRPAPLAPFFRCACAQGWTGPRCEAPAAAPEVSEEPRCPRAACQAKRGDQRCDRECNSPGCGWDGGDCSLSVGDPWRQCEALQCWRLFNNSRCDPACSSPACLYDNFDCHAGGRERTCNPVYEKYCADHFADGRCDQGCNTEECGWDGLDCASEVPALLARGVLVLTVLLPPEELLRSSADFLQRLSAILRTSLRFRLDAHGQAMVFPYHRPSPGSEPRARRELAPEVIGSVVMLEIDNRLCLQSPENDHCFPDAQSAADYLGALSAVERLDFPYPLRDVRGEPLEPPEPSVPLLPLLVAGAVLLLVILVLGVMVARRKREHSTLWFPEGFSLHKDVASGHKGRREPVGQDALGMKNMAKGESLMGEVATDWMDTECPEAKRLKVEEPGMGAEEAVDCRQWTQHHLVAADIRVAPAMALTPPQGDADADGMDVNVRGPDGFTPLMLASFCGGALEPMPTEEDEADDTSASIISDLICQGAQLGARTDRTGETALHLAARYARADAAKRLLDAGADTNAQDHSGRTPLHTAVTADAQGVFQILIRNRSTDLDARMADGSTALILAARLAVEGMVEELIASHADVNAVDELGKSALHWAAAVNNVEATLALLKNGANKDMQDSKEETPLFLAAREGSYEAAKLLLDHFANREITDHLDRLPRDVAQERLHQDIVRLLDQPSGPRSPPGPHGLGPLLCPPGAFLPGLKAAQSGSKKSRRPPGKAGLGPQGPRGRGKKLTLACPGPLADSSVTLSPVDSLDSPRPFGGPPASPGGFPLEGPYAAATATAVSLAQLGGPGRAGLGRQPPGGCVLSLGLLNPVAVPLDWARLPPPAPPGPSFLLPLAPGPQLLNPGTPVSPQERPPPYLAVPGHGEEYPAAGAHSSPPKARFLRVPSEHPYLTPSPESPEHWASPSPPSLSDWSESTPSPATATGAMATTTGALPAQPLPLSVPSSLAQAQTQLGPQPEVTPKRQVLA

[10] = small-molecule microarray binders of probe aEGFR, primary screen, biochemical, biotinylated probe, 635/667 nm fluorescence (AID 1097); settings: higher = more signal;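 further: probe is a biotinylated anti-EGFR antibody binding compounds printed on slides; score combines fluorescence near 667 nm and signal to noise of each spot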

SMILES	composite z-score [1]	z-score [2]	z-score [3]	z-score [4]	composite z-score [5]	z-score [6]	composite z-score [7]	composite z-score [8]	composite z-score [9]	composite z-score [10]
CC(=O)NCCCC[C@@H]1NC(=O)[C@H]2C[C@@H](C(=O)NCCCCCN)[C@@H](c3ccc(O)cc3)N2C1=O	1.07	0.447 (inactive)	-0.121 (inactive)	1.01 (inactive)	2.05	-0.475 (inactive)	0.0158	1.35	0.284	0.0209
C=CCNC(=O)[C@H]1[C@@H]2C(=O)O[C@@H](c3ccccc3)[C@@H](c3ccccc3)N2[C@@H](c2ccc(OCCO)cc2)[C@]12C(=O)N(C(=O)OCCOC)c1ccc(C#CCC(C(=O)OC)C(=O)OC)cc12	1.54	2.06 (inactive)	1.07 (inactive)	6.82 (inactive)	3.45	-0.0319 (inactive)	0.771	1.42	1.08	0.315
CN1C(=O)C2C=CC(C(O)c3ccc([N+](=O)[O-])cc3)N(Nc3ccccc3)C2C1=O (stereo not given)	1.38	0.439 (inactive)	-0.184 (inactive)	0.315 (inactive)	3.25	-1.69 (inactive)	0.222	-0.0487	1.03	0.0089
COC(=O)C(CC#Cc1ccc2c(c1)[C@]1(C(=O)N2)[C@H](c2ccc(OCCO)cc2)N2[C@H](c3ccccc3)[C@H](c3ccccc3)OC(=O)[C@H]2[C@@H]1C(N)=O)C(=O)OC	1.06	1.76 (inactive)	1.23 (inactive)	6.23 (inactive)	2.03	-0.0446 (inactive)	-0.134	0.122	0.0497	-0.19
CCCCN1CC=CC23O[C@@H]4C=CCCOC(=O)C4[C@H]2C(=O)N(CCO)[C@@H]3C1=O (stereo not given in full)	-0.0141	-0.207 (inactive)	-0.492 (inactive)	-0.19 (inactive)	-0.248	1.5 (inactive)	-0.182	0.132	-0.414	-0.167
CC(CO)N1C(=O)[C@@H]2[C@H]3C(=O)OCC=C[C@H]3OC23C=CCN(c2ccc4ccccc4c2)C(=O)[C@@H]13 (stereo not given in full)	-0.534	-0.112 (inactive)	-0.688 (inactive)	-0.128 (inactive)	-1.16	-0.594 (inactive)	0.111	-1.89	-1.4	-0.301
COc1ccc(CCNC(=O)[C@@H]2c3ccccc3C(=O)N(C(C)C)[C@H]2c2ccc(CO)cc2)cc1	-0.592	0.342 (inactive)	-0.264 (inactive)	-0.0884 (inactive)	2.05	1.39 (inactive)	0.0129	-1.3	-2.01	-0.238
CC[C@@H](O[Si](C#C[Si](C(C)C)(C(C)C)C(C)C)(C(C)C)C(C)C)c1cn(Cc2cccc(Cl)c2)nn1	0.869	0.978 (inactive)	0.719 (inactive)	1.44 (inactive)	-0.0557	0.909 (inactive)	-0.138	0.523	0.932	-0.113
[N-]=[N+]=NCc1ccccc1C[C@@]1(C(N)=O)N=C(c2ccc(OCCCO)cc2)O[C@@H]1c1ccccc1N=[N+]=[N-]	1.28	-0.506 (inactive)	-0.292 (inactive)	-0.531 (inactive)	3.22	-0.331 (inactive)	0.137	0.0508	0.516	0.0766
COc1ccc(C(O)C2C=CC3C(=O)N(C)C(=O)C3N2Nc2ccccc2)cc1 (stereo not given)	1.29	-0.0991 (inactive)	-0.546 (inactive)	0.695 (inactive)	3.3	-0.238 (inactive)	0.156	-0.357	1.06	0.147
COCCOC(=O)N1C(=O)[C@@]2(c3cc(C#CC4=CCCCC4)ccc31)[C@H](C(=O)N1CCCCCCC1)[C@H]1C(=O)O[C@H](c3ccccc3)[C@H](c3ccccc3)N1[C@@H]2c1ccccc1OCCO	1.55	1.01 (inactive)	-1.22 (inactive)	1.98 (inactive)	3.02	0.87 (inactive)	1.15	1.5	1.06	0.417
COc1ccc([Si](C)(C)[C@H]2[C@H](CC(=O)N3CCC[C@H]3CO)O[C@@]3(C(=O)N(C)c4ccccc43)[C@@H]2C)cc1	0.969	-0.42 (inactive)	-0.134 (inactive)	-0.401 (inactive)	0.757	-0.735 (inactive)	-0.0258	1.85	0.207	-0.151
COC(=O)[C@@]1(Cc2ccc(F)cc2)[C@H]2c3cc(C(=O)N(C)C)n(Cc4ccc(C(F)(F)F)nc4)c3C[C@H]2CN1C(=O)c1ccccc1	1.32	0.538 (inactive)	0.909 (inactive)	4.36 (inactive)	3.71	-0.366 (inactive)	0.317	0.108	1.02	0.379
[N-]=[N+]=NCc1ccccc1[C@H]1OC(c2ccc(OCCCO)cc2)=N[C@@]1(CCS(=O)(=O)c1ccccc1)C(=O)NCCN1CCOCC1	1.56	0.917 (inactive)	0.306 (inactive)	1.27 (inactive)	3.5	-0.0501 (inactive)	0.181	0.0038	1.06	0.214
